Test results as given in PubChem BioAssay AID1159580 (chemical genetic matrix, 2015).
Several values for one entry are separate records, joined by “and”; a condition that tells them apart may be missing. Identical values can stand only once. Among all 5,500 compounds or so, about 2,000 (36%) were called active. Roughly 18% stayed inconclusive and do not appear here. Cut-off read from the data, not from the text of the source: active = normalized growth mostly below about 0.91 (no sharp cut-off); inconclusive = no clear call, values can overlap the other calls; inactive = mostly above about 0.92. Some of the results follow.

Assay: chemical genetic growth profiling, strain panel (AID 1159580);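 note: tested at 20 µM; growth read once vehicle control cultures reached saturation at 30 °C; 1 = growth at the plate median or of vehicle wells; lower values mean less growth of the strain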
Conditions: S. cerevisiae deletion strains, growth OD

Measured: normalized growth

CC(C)=CCC/C(C)=C/CO
inactive: locus YAL013W, strain DEP1, active compounds read low 1.01 | locus YAL021C, strain ccr4, active compounds read low 1.02 | locus YAL026C, strain drs2, active compounds read low 0.98 | locus YAL030W, strain snc1, active compounds read low 0.995 | locus YBL061C, strain skt5, active compounds read low 0.986 | locus YBR009C, strain hhf1, active compounds read low 1.01 | locus YBR021W, strain FUR4, active compounds read low 1 | locus YBR023C, strain chs3, active compounds read low 1 | locus YBR171W, strain sec66, active compounds read low 0.973 | locus YBR229C, strain ROT2, active compounds read low 1.02 | locus YBR231C, strain swc5, active compounds read low 1.02 | locus YBR279W, strain paf1, active compounds read low 1.01 | locus YCL011C, strain gbp2, active compounds read low 0.972 | locus YCL016C, strain dcc1, active compounds read low 1.02 | locus YCL029C, strain bik1, active compounds read low 0.988 | locus YCL069W, strain vba3, active compounds read low 0.986 | locus YCR088W, strain abp1, active compounds read low 0.976 | locus YDL005C, strain med2, active compounds read low 0.979 | locus YDL035C, strain GPR1, active compounds read low 1.01 | locus YDL040C, strain nat1, active compounds read low 0.977 | locus YDL074C, strain BRE1, active compounds read low 0.994 | locus YDL101C, strain DUN1, active compounds read low 1.01 | locus YDL134C, strain PPH21, active compounds read low 1.02 | locus YDL185W, strain tfp1, active compounds read low 0.985 | locus YDL192W, strain arf1, active compounds read low 1 | locus YDR001C, strain nth1, active compounds read low 0.992 | locus YDR069C, strain doa4, active compounds read low 0.984 | locus YDR101C, strain arx1, active compounds read low 0.978 | locus YDR137W, strain rgp1, active compounds read low 0.982 | locus YDR150W, strain NUM1, active compounds read low 1.01 | locus YDR159W, strain sac3, active compounds read low 0.937 | locus YDR162C, strain NBP2, active compounds read low 1.01 | locus YDR195W, strain ref2 0.968 | locus YDR297W, strain sur2, active compounds read low 0.987 | locus YDR318W, strain mcm21, active compounds read low 0.995 | locus YDR334W, strain swr1, active compounds read low 0.99 | locus YDR335W, strain msn5, active compounds read low 0.987 | locus YDR388W, active compounds read low 0.987 | locus YDR392W, strain spt3, active compounds read low 0.929 | locus YDR502C, strain sam2, active compounds read low 0.989 | locus YEL003W, strain gim4, active compounds read low 0.986 | locus YEL037C, strain rad23, active compounds read low 0.978 | locus YEL061C, strain CIN8 (second series), active compounds read low 0.975 | locus YEL061C, strain CIN8, active compounds read low 1.01 | locus YER015W, strain faa2, active compounds read low 0.982 | locus YER016W, strain bim1, active compounds read low 0.98 | locus YER110C, active compounds read low 0.985 | locus YER111C, strain swi4, active compounds read low 0.988 | locus YER155C, strain BEM2 (second series), active compounds read low 1.02 | locus YER155C, strain BEM2, active compounds read low 1.01 | locus YER167W, strain BCK2, active compounds read low 1.01 | locus YFR010W, strain ubp6, active compounds read low 0.978 | locus YGL078C, strain dbp3, active compounds read low 0.984 | locus YGL086W, strain mad1, active compounds read low 0.992 | locus YGL167C, strain pmr1, active compounds read low 0.986 | locus YGL173C, strain kem1, active compounds read low 0.958 | locus YGL227W, strain vid30, active compounds read low 0.981 | locus YGL240W, strain doc1, active compounds read low 0.967 | locus YGL248W, strain PDE1, active compounds read low 1.03 | locus YGL253W, strain hxk2, active compounds read low 0.961 | locus YGR078C, strain PAC10, active compounds read low 1 | locus YGR135W, strain pre9, active compounds read low 0.988 | locus YGR229C, strain SMI1, active compounds read low 0.998 | locus YGR252W, strain gcn5, active compounds read low 1.03 | locus YHR013C, strain ard1, active compounds read low 1 | locus YHR027C, strain rpn1, active compounds read low 0.977 | locus YHR030C, strain SLT2, active compounds read low 1.01 | locus YHR079C, strain IRE1 (second series), active compounds read low 0.993 | locus YHR079C, strain IRE1, active compounds read low 0.994 | locus YHR094C, strain hxt1, active compounds read low 0.995 | locus YHR129C, strain ARP1, active compounds read low 1.01 | locus YHR142W, strain chs7, active compounds read low 0.998 | locus YHR200W, strain rpn10, active compounds read low 1 | locus YIL066C, strain RNR3, active compounds read low 1.01 | locus YIL073C, strain SPO22, active compounds read low 0.989 | locus YIL125W, strain kgd1, active compounds read low 1 | locus YIR030C, strain dcg1, active compounds read low 0.993 | locus YJL092W, strain hpr5, active compounds read low 0.985 | locus YJL095W, strain BCK1 (second series), active compounds read low 0.982 | locus YJL095W, strain BCK1, active compounds read low 1 and 0.989 | locus YJL115W, strain asf1, active compounds read low 0.993 | locus YJL129C, strain trk1, active compounds read low 0.981 | locus YJL134W, strain LCB3, active compounds read low 1.01 | locus YJL154C, strain vps35, active compounds read low 0.988 | locus YJL164C, strain tpk1, active compounds read low 1.02 | locus YJL166W, strain qcr8, active compounds read low 1.01 | locus YJL168C, strain set2, active compounds read low 0.992 | locus YJL187C, strain SWE1 (second series), active compounds read low 1.01 | locus YJL187C, strain SWE1, active compounds read low 0.993 | locus YJR043C, strain POL32, active compounds read low 0.986 | locus YJR066W, strain TOR1, active compounds read low 0.994
